The panel holds about 79,000 compounds, 15% with a hit somewhere; the sample as a whole holds those more often. Activity calls are given as the source filed them. Rule as the data show it: active = growth inhibition above about 70%; inactive = the rest.
Key:
[1] = NCI Yeast Anticancer Drug Screen. Data for the rad50 strain (AID 155);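 also: 0% = growth of vehicle-only cultures of the same strain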; settings: S. cerevisiae rad50 strain growth inhibition; at 50.0 µM; stronger effect = higher value
How it was run: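 Genetically altered yeast (DNA repair pathway); compound treatment; growth inhibition vs vehicle ctrl.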

[2] = NCI Yeast Anticancer Drug Screen. Data for the mec2-1 strain (AID 157); settings: S. cerevisiae mec2-1 strain, at 50.0 µM, stronger effect = higher value
How it was run: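 Using mec2-1 yeast: add compound, measure growth, express inhibition versus vehicle-treated cultures.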

[3] = NCI Yeast Anticancer Drug Screen. Data for the sgs1 mgt1 strain (AID 161);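 also: 0% = growth of cultures given vehicle only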; settings: S. cerevisiae sgs1 mgt1 strain, at 50.0 µM, stronger effect = higher value
How it was run: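 Growth of a repair-deficient yeast mutant was monitored after compound treatment and expressed as inhibition relative to vehicle-treated cultures.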

[4] = NCI Yeast Anticancer Drug Screen. Data for the cln2 rad14 strain (AID 165);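 also: 0% = growth equal to vehicle treated cultures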; settings: S. cerevisiae cln2 rad14 strain, at 50.0 µM, stronger effect = higher value
How it was run: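 Yeast strain cln2 rad14, bearing defects in cell cycle control and DNA repair, serves as the test system; values reflect growth inhibition compared with vehicle.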

[5] = NCI Yeast Anticancer Drug Screen. Data for the bub3 strain (AID 167); settings: S. cerevisiae bub3 mutant strain, at 50.0 µM, stronger effect = higher value
How it was run: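 Yeast carrying a defined mutation is treated with each compound, and growth is compared with that of vehicle-exposed cells to give inhibition.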

[6] = NCI Yeast Anticancer Drug Screen. Data for the mlh1 rad18 strain (AID 175); settings: S. cerevisiae mlh1 rad18 strain growth inhibition; at 50.0 µM; stronger effect = higher value
How it was run: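 Steps: expose repair-defective yeast to compound; measure growth; express inhibition against vehicle-treated controls.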

Measured: growth inhibition

CCOC(=O)CNC(=O)CNC(=O)CNS(=O)(=O)c1ccc(C)cc1
inactive: [1] -22.1% | [2] 15.2% | [3] 3.1% | [4] -28.5% | [5] 10.9% | [6] -45.8%

C=CCC1=C2CCCCC2CCC1=O (configuration not stated)
inactive: [1] -5.7% | [2] -27.8% | [3] -15.9% | [4] 3.3% | [5] -11% | [6] 4.95%

O=C(NC(=O)c1c(F)cccc1F)Nc1ccc(Br)cc1
inactive: [1] 29.2% | [2] 53.3% | [3] 19.4% | [4] 7.25% | [5] 34.5% | [6] 23.4%

CCCCCCCCCCCCCCCCCCS
inactive: [1] -1.15% | [2] -25.3% | [3] -7.85% | [4] -14.7% | [5] 8.3% | [6] -5.7%

COc1ccccc1C(O)(c1ccccc1OC)C1(O)CCN(C)CC1
inactive: [1] -10.8% | [2] -10.9% | [3] -4.8% | [4] -4.45% | [5] -5.3% | [6] -10.4%

CC(=O)NCCc1ccc2c(c1)[nH]c1ccccc12
inactive: [1] -1.9% | [2] -36% | [3] -8.75% | [4] 12.6% | [5] -17.1% | [6] -8.05%

CC(C)(C)c1ccn[nH]1.CC(C)(C)c1ccn[nH]1.[Cl-].[Cl-].[O]=[V][O-]
inactive: [1] 0.9% | [2] -12.4% | [3] 9.65% | [4] -29.2% | [5] -21.8% | [6] -12.8%

CC1=[N+]([O-])c2ccccc2C(=O)C1=O
inactive: [1] 35.3% | [2] 12.3% | [3] 35.3% | [4] 33.6% | [5] 41.1% | [6] 27.1%

CCCCCCCCCCCCCCCCCCCOc1ccc(OCCCCCCCCCCCC)cc1
inactive: [1] 35% | [2] -7.15% | [3] 25.9% | [4] -40.1% | [5] -1.35% | [6] -15.9%

CC1=Nc2ccccc2N2C1=CC1=C(C(=O)c3cc4ccccc4cc3C1=O)C2C (configuration not stated)
inactive: [1] 16.4% | [2] 6.65% | [3] 5.75% | [4] 24.2% | [5] -5.2% | [6] 24.4%

CC(=O)c1cccc(C(C)=O)n1
inactive: [1] -24.2% | [2] -36.1% | [3] -35.9% | [4] 18.1% | [5] -19.8% | [6] 9.6%

CNC(=O)OC(COC)CN1CCN(c2ccccc2C)CC1 (configuration not stated)
inactive: [1] -25.8% | [2] -47.8% | [3] -10.6% | [4] -1.25% | [5] -8.3% | [6] -6.5%

N[n+]1ccccc1
inactive: [1] -9.45% | [2] -6.85% | [3] -9.1% | [4] -37.4% | [5] -4.65% | [6] -2.6%

Cc1cccc(N/N=C2\CCSc3ccccc32)c1
inactive: [1] 17.9% | [2] 8.45% | [3] 3.35% | [4] 5.95% | [5] 3.75% | [6] 4%

Cc1ccc(CCn2cnc3c(N(CCO)CCO)ncnc32)cc1
inactive: [1] -8.45% | [2] 23.8% | [3] -6.85% | [4] 15.6% | [5] 7.95% | [6] -9.6%

CCOC(=O)c1nnsc1NN
inactive: [1] 8.8% | [2] -7.45% | [3] -47.6% | [4] 0.95% | [5] -22.4% | [6] -4.1%

O=C1Cc2nc3ccccc3nc2CC(=O)c2ccccc21
inactive: [1] 4.9% | [2] 10.9% | [3] 9.35% | [4] -19.9% | [5] -12.1% | [6] 13.3%

CCOC(CNCCC(=O)OC)OCC
inactive: [1] -31.9% | [2] -59.2% | [3] -23.4% | [4] -8% | [5] -5.35% | [6] -29.1%

CC(C)C(=O)Nc1nc2c(ncn2C2OC(CO)C(O)C2O)c(=O)[nH]1 (configuration not stated)
inactive: [1] 5.9% | [2] -23.6% | [3] -22.3% | [4] 8.15% | [5] -5.75% | [6] -4.15%

CC(C)=C1C(=O)C[C@]2(C)C[C@H]3O[C@]3(C)CC[C@@H]3O[C@@]3(C)CC[C@@H]12
inactive: [1] 0.3% | [2] -8.05% | [3] 12.6% | [4] 14.1% | [5] -1.65% | [6] -66.5%

Cc1[nH]c2ccccc2c1C1=CC(=O)N(c2ccccc2)C1=O
inactive: [1] -24.1% | [2] -23.6% | [3] 9.3% | [4] 21.4% | [5] -4.7% | [6] -7.9%

Nc1ccccc1CN1C(=O)CCC1=O
inactive: [1] 0.25% | [2] -6.8% | [3] -12.4% | [4] -14.9% | [5] -10.1% | [6] -14.2%

COc1cccc(/C(C#N)=C\O)c1
inactive: [1] -17.2% | [2] -36.9% | [3] -29.9% | [4] 3.2% | [5] -42.9% | [6] -8.8%

c1ccc(CC2NCCc3c2[nH]c2ccccc32)cc1 (configuration not stated)
inactive: [1] -14.2% | [2] 2.9% | [3] -5.05% | [4] -6.2% | [5] -11.9% | [6] 1.5%

O=C1NC2c3ccccc3CCC12 (configuration not stated)
inactive: [1] -1.55% | [2] -5.45% | [3] -1.5% | [4] -71.8% | [5] 8.65% | [6] -4.5%

CCN(CC)CCNC(=O)Nc1ccc(OC)cc1
inactive: [1] 2.15% | [2] 24% | [3] 13.8% | [4] -0.05% | [5] 32.8% | [6] 7.65%

COc1ccccc1NC(=O)/C(Cc1nc2ccc([N+](=O)[O-])cc2[nH]c1=O)=N\NC(=O)C[N+](C)(C)C
inactive: [1] 31.6% | [2] 23.4% | [3] 7.3% | [4] -26.2% | [5] 25.4% | [6] 13.2%

CCOCNC(=O)Nc1ccccc1
inactive: [1] -5.4% | [2] -15.6% | [3] 7% | [4] -37.5% | [5] 0.35% | [6] 3.9%

c1ccc2c(c1)-c1ccccc1C2N1CCCC1
inactive: [1] 14.2% | [2] 14.8% | [3] 4.2% | [4] 10.4% | [5] -0.85% | [6] -7.9%

CC[CH2][Sn]([CH2]CC)([O]C(=O)c1cccnc1SC)[O][Sn]([CH2]CC)([CH2]CC)[O]C(=O)c1cccnc1SC
active: [1] 88.5% | [2] 90% | [3] 90.8% | [4] 88.9% | [5] 89.1% | [6] 82.1%

O=C(NCCNCCCNC(=O)c1cc(-c2ccccc2)nc2ccccc12)c1cccc(O)c1O
inactive: [1] 8.4% | [2] 22.6% | [3] 33.1% | [4] 22.6% | [5] 49.5% | [6] 44.2%

CC(=O)N1CCN(C=S)CC1
inactive: [1] -16.5% | [2] -9.6% | [3] -5.65% | [4] 15.8% | [5] -4.05% | [6] -15.5%

CC(=O)Oc1ccc(C2OC(=O)c3ccccc3N2C(C)=O)cc1 (configuration not stated)
inactive: [1] 4.05% | [2] 27.6% | [3] 12.7% | [4] -6.3% | [5] 34.6% | [6] 26.9%

COc1ccc(Cl)cc1NC(=O)Nc1ccc(SC)cc1
inactive: [1] 24.1% | [2] 50.6% | [3] 56.5% | [4] 20.8% | [5] 33% | [6] 35.5%

COc1ccc(C(=O)C2CC(=O)NC2=O)cc1 (configuration not stated)
inactive: [1] -11.6% | [2] -5.95% | [3] -1.8% | [4] -38.5% | [5] -0.7% | [6] -0.4%

CCOC(=O)C(C)C1CCCc2c(C)ccc(C)c21 (configuration not stated)
inactive: [1] -8.25% | [2] 9.6% | [3] 1.25% | [4] -1.8% | [5] 8.5% | [6] 2.7%

CC(C)=CCC(C)c1ccncc1 (configuration not stated)
inactive: [1] 1.9% | [2] -9.15% | [3] 9.45% | [4] -9.05% | [5] 15% | [6] 7.4%

CC(=O)N1Cc2c(nc[nH]c2=O)C1C (configuration not stated)
inactive: [1] -8.05% | [2] 27.4% | [3] -7.6% | [4] 14.9% | [5] 5.2% | [6] 0.45%

CCN(CC)c1ccc(NC(=O)CCl)cc1
inactive: [1] -3.95% | [2] -12.5% | [3] -13% | [4] 1.45% | [5] -15.8% | [6] 8.2%

O=C(O)COc1cccc([N+](=O)[O-])c1
inactive: [1] 3% | [2] -10.3% | [3] -9.9% | [4] -62.5% | [5] -5% | [6] -17.4%

COc1ccc(-c2cc(-c3ccccc3)c(C#N)c(=O)n2C2OC(CO)C(O)C(O)C2O)cc1 (configuration not stated)
inactive: [1] -8.2% | [2] 11.6% | [3] 2.45% | [4] 12.8% | [5] -5.6% | [6] -2.05%

N#C/C(=C/c1cccc(Oc2ccccc2)c1)c1ccccc1
inactive: [1] 11.7% | [2] -28.2% | [3] -0.55% | [4] -1.5% | [5] -23.1% | [6] -14.4%
